Inconclusive results are not listed. Activity calls are given as the source filed them. Calls come from the whole dose curve; as a rule, active = well fitted curve in the direction sought with a large enough effect in the repeat runs; inconclusive = weak or mixed curves; inactive = no such curve, though single readings can be large; an effect the other way counts as inactive or inconclusive.
% is set by controls: 0 for no effect and ±100 for the full control effect; potency is the fitted concentration of half-maximal effect.
Note: nearly all actives have a fitted effect of over 55% in size.

Sequence of Cytochrome P450 2D6 (Homo sapiens) (P10635 whole entry, looked up): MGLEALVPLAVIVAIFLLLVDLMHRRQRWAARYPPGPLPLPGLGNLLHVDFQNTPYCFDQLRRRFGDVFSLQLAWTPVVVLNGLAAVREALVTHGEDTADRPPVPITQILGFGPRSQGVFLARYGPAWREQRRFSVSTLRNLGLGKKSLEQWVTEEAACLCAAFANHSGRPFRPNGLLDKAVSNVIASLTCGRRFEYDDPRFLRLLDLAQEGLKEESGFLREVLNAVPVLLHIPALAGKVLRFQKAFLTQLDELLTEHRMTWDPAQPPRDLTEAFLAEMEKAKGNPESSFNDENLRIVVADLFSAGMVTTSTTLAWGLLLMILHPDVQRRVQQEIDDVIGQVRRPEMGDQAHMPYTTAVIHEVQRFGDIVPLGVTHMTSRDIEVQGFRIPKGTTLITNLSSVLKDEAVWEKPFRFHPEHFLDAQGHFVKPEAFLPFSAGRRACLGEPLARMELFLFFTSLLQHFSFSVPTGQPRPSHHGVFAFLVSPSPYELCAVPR
Sequence of Cytochrome P450 2C9 (Homo sapiens) (P11712 whole entry, looked up): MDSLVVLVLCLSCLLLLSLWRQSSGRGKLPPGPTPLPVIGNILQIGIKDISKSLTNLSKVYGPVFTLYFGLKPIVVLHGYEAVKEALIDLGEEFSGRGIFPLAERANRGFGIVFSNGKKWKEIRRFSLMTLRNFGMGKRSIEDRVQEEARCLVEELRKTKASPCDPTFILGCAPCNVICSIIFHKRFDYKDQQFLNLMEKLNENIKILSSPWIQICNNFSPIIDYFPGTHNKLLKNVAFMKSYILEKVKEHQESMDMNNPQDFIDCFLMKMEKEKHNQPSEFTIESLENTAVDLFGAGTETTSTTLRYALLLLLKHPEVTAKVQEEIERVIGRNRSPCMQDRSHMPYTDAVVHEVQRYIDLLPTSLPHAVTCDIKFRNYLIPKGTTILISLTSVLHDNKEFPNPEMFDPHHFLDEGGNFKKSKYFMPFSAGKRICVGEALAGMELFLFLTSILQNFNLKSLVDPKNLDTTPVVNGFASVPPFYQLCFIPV

The target of one test is Cytochrome P450 2D6 (Homo sapiens) (UniProt P10635). The test can be described thus: Cytochrome P450 family 2 subfamily D member 6 (CYP2D6) small molecule antagonists: luciferase biochemical (cell-free) qHTS assay (AID 1645840). Particulars: P450-Glo CYP2D6 enzyme, luciferin luminescence, 1 h; series mostly up to 57.4 µM; activity change, negative = inhibition: at the top concentration. The method in brief:
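P450-Glo luminescent screen: recombinant CYP2D6 enzyme–proluciferin substrate mix preincubated with compound 10 min at room temperature, then NADPH regeneration added for 1 h at room temperature. Detection reagent added for 20 min; luciferin light read as relative luminescence units.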
(Quantitative high-throughput screening tests each substance at several concentrations.)
In the case of `CC(C)[C@@](O)(c1ccc2cc(OC(F)F)c(OC(F)F)cc2c1)c1cn[nH]n1`, the Potency was 1.69 µM (active).
On the same count and under the same terms, the result for `CCOC(=O)c1ccc(NC2CCCCC2)c(N)c1` reads 9.52 µM (active); that for `COc1cccc(OC)c1-c1cc(C(=O)N[C@@H](CC(C)C)C(=O)O)nn1-c1ccnc2cc(Cl)ccc12`, 23.9 µM (active).
With `Cc1nnc(-c2ccc3occ(-c4ccc(S(C)=O)cc4)c3c2)o1` (stereo not drawn), the “activity change, negative = inhibition” value is 4.43% (inactive).
With `CCOc1ccc(-c2nn3ncccc3c2-c2ccc(S(C)(=O)=O)cc2)cc1`, the Potency is 1.07 µM (active).
For `COc1ccc(-c2ccn(CC[C@](C)(C(=O)NO)S(C)(=O)=O)c(=O)c2)c(F)c1`, the “activity change, negative = inhibition” value is 28.3% (inactive).
The same measure, in the same setting: as for `Cc1ccccc1-n1nc(-c2c(-c3ccc(F)cc3)nn3c2NC[C@@H](CO)C3)ccc1=O`, the figure is 0.587% (inactive).
The same measure, in the same setting: the result for `N[C@@H](CC(=O)Nc1ccc(Oc2cc(F)c(F)cc2Br)cc1)C(=O)O` reads 6.41% (inactive).
For `COc1cccc(CN(C(=O)CC(C)(C)C)C2CC(C(=O)N3CCNCC3)N(Cc3ccc4c(c3)OCO4)C2)c1` (stereo not drawn), the Potency is 26.8 µM (active).
Still for that read-out and setting: as for `O=C(OC(C(F)(F)F)C(F)(F)F)N1CCN(Cc2cccc(Oc3ccccc3)c2)CC1`, the figure is 1.51 µM (active); as for `COc1cccc(Cn2ncc3c4sc(S(C)=O)cc4n(C)c3c2=O)c1` (stereo not drawn), 10.7 µM (active).
Turning to `CC(C)NC(=O)c1ccc(C#Cc2ccncc2)cn1`, the “activity change, negative = inhibition” value was -2.97% (inactive).
On the same count and under the same terms, the result for `CCCNCCOc1ccc(NC(=O)c2c[nH]c3c2C(=O)CCC3)cc1F` reads -24.2% (inactive).
Take `COc1ccccc1N1CCN(CCCCNC(=O)c2ccc(-c3cscn3)cc2)CC1`: the Potency is 6.01 µM (active).
On the same count and under the same terms, as for `CCCSc1nc(NC2CC2c2ccc(F)c(F)c2)c2nnn(C3CC(OCCO)C(O)C3O)c2n1` (stereo not drawn), the figure is 21.3 µM (active).
As for `CC(=O)NCC1CN(c2ccc(-c3ccc(CNCc4cn[nH]n4)cc3)c(F)c2)C(=O)O1` (stereo not drawn), the “activity change, negative = inhibition” value was -22.9% (inactive).
As to `Cc1onc(-c2c(Cl)cccc2Cl)c1CC(=O)NCc1ccc(OCC(F)(F)F)nc1`, the Potency is 19 µM (active).
For the molecule `CCNC(=O)OC1CCN(c2nncc3cc(OC)c(OC)cc23)CC1`, the Potency is 16.9 µM (active).
Regarding `Oc1ccccc1-c1cc(-c2ccccc2F)[nH]n1`, the “activity change, negative = inhibition” value was -1.32% (inactive).
In the case of `CN1CCc2cc(Cl)c(O)cc2[C@@H](c2cccc3c2OCC3)C1`, the Potency is 0.477 µM (active).
In the case of `NC[C@H]1CCC[C@@H](CNC(=O)[C@@H](Cc2c[nH]c3ccccc23)NC(=O)N2CCC3(C=Cc4ccccc43)CC2)C1`, the Potency was 10.5 µM (active).
`COc1cc(Cc2cnc(N)nc2N)c(C(C)C)cc1OC`: the “activity change, negative = inhibition” value is -29% (inactive).
In the case of `O=C(NC/C=C/CN1CCN(c2cccc(Cl)c2Cl)CC1)c1ccc(-c2ccccn2)cc1`, the Potency was 1.2 µM (active).

Another test has as its target Cytochrome P450 2C9 (Homo sapiens) (UniProt P11712). In words: Cytochrome P450 family 2 subfamily C member 9 (CYP2C9) small molecule antagonists: luciferase biochemical (cell-free) qHTS assay (AID 1645842). Particulars: P450-Glo CYP2C9 enzyme assay, luciferin luminescence; series mostly up to 57.4 µM; activity change, negative = inhibition: at the top concentration. The method in brief: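 Luminescence, after 20 min with luciferin detection reagent, reflected CYP2C9 turnover during a 1 h NADPH-driven reaction at 37C. Enzyme-substrate mix contained 0.4% bovine serum albumin and was preincubated with compound 10 min at room temperature.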
As for `CC(C)[C@@](O)(c1ccc2cc(OC(F)F)c(OC(F)F)cc2c1)c1cn[nH]n1`, the Potency was 1.07 µM (active).
`CCOC(=O)c1ccc(NC2CCCCC2)c(N)c1`: the Potency was 5.35 µM (active).
As to `COc1cccc(OC)c1-c1cc(C(=O)N[C@@H](CC(C)C)C(=O)O)nn1-c1ccnc2cc(Cl)ccc12`, the Potency is 16.9 µM (active).
On the same count and under the same terms, as for `Cc1nnc(-c2ccc3occ(-c4ccc(S(C)=O)cc4)c3c2)o1` (stereo not drawn), the figure is 19 µM (active); as for `CCOc1ccc(-c2nn3ncccc3c2-c2ccc(S(C)(=O)=O)cc2)cc1`, 4.77 µM (active).
On to `COc1ccc(-c2ccn(CC[C@](C)(C(=O)NO)S(C)(=O)=O)c(=O)c2)c(F)c1`, for which the “activity change, negative = inhibition” value was 2.02% (inactive).
In the case of `Cc1ccccc1-n1nc(-c2c(-c3ccc(F)cc3)nn3c2NC[C@@H](CO)C3)ccc1=O`, the Potency is 6.74 µM (active).
Still for that read-out and setting: the result for `O=C(OC(C(F)(F)F)C(F)(F)F)N1CCN(Cc2cccc(Oc3ccccc3)c2)CC1` reads 19 µM (active).
As to `COc1cccc(Cn2ncc3c4sc(S(C)=O)cc4n(C)c3c2=O)c1` (stereo not drawn), the Potency is 12 µM (active).
As to `CC(C)NC(=O)c1ccc(C#Cc2ccncc2)cn1`, the Potency is 0.601 µM (active).
Regarding `CCCNCCOc1ccc(NC(=O)c2c[nH]c3c2C(=O)CCC3)cc1F`, the “activity change, negative = inhibition” value is -2.29% (inactive).
In the case of `CCCSc1nc(NC2CC2c2ccc(F)c(F)c2)c2nnn(C3CC(OCCO)C(O)C3O)c2n1` (stereo not drawn), the Potency was 3.79 µM (active).
As to `CC(=O)NCC1CN(c2ccc(-c3ccc(CNCc4cn[nH]n4)cc3)c(F)c2)C(=O)O1` (stereo not drawn), the Potency is 15.1 µM (active).
The same measure, in the same setting: as for `Cc1onc(-c2c(Cl)cccc2Cl)c1CC(=O)NCc1ccc(OCC(F)(F)F)nc1`, the figure is 2.39 µM (active); as for `CCNC(=O)OC1CCN(c2nncc3cc(OC)c(OC)cc23)CC1`, 15.1 µM (active); as for `Oc1ccccc1-c1cc(-c2ccccc2F)[nH]n1`, 13.5 µM (active).
As to `CN1CCc2cc(Cl)c(O)cc2[C@@H](c2cccc3c2OCC3)C1`, the “activity change, negative = inhibition” value was 5.15% (inactive).
Take `NC[C@H]1CCC[C@@H](CNC(=O)[C@@H](Cc2c[nH]c3ccccc23)NC(=O)N2CCC3(C=Cc4ccccc43)CC2)C1`: the Potency is 1.86 µM (active).
As to `COc1cc(Cc2cnc(N)nc2N)c(C(C)C)cc1OC`, the “activity change, negative = inhibition” value was 2.26% (inactive).
As for `O=C(NC/C=C/CN1CCN(c2cccc(Cl)c2Cl)CC1)c1ccc(-c2ccccn2)cc1`, the Potency was 10.7 µM (active).

The values above are taken from PubChem BioAssay (NCATS).
